Inconclusive results are not listed. Activity calls are given as the source filed them. The call rests on the fitted dose curve; in most records, active means well fitted curve in the direction sought with a large enough effect; inconclusive means small, poorly fitted or top-dose-only effect, or another doubt; inactive means no such curve, though single readings can be large or run the other way.
The molecules below were run against Calcium and integrin-binding protein 1 (Homo sapiens) (UniProt Q99828) (assay: Validation qHTS for Identification of Calcium Integrin Binding protein 1 (CIB1) Competitor (AID 1508618)). Conditions: CIB1-GST / FITC-alphaIIb peptide fluorescence polarization; series mostly up to 114 µM; activity change, negative = inhibition: at the top concentration.
Chain of Calcium and integrin-binding protein 1 (Homo sapiens) (Q99828 whole entry, looked up): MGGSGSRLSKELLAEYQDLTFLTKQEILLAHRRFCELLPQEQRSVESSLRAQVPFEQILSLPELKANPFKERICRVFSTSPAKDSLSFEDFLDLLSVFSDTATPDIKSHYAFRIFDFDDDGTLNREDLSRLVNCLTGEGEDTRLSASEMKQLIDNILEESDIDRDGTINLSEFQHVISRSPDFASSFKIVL
How it was run: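 CIB1-GST (1 uM final) in 5 mM HEPES pH 7.4, 125 mM NaCl, 5 mM CaCl2, 0.01% Tween20 was preincubated 15 min at room temperature with compound (up to 114 uM), then FITC-alphaIIb peptide (100 nM) added for 15 min; fluorescence polarization read.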
On the % scale 0 is the no-effect control and ±100 the full control effect.

SMILES	activity change, negative = inhibition
Nc1nc(Cl)nc2c1ncn2[C@@H]1O[C@H](COP(=O)(O)OP(=O)(O)OP(=O)(O)O)[C@@H](O)[C@H]1O	7.78% (inactive)
CCCN(CC1CC1)c1nc(C)nc(Nc2c(Cl)cc(Cl)cc2Cl)c1Cl	1.83% (inactive)
Nc1nc(SCc2ccc([N+](=O)[O-])cc2)c2ncn([C@@H]3O[C@H](CO)[C@@H](O)[C@H]3O)c2n1	-1.46% (inactive)
CSc1nc(N)c2ncn([C@@H]3O[C@H](COP(=O)(O)OP(=O)(O)OP(=O)(O)O)[C@@H](O)[C@H]3O)c2n1	19.3% (inactive)
Nc1ncnc2c1ncn2[C@@H]1O[C@H](COP(=O)(O)OP(=O)(O)OP(=O)(O)OP(=O)(O)OC[C@@H]2O[C@H](n3cnc4c(N)ncnc43)[C@@H](O)[C@H]2O)[C@@H](O)[C@H]1O	6.17% (inactive)
COc1ccc2c(c1)CCC1C2CC[C@@]2(C)C1CC[C@@H]2NCCCCCCN1C(=O)CCC1=O (stereo partly drawn)	6.42% (inactive)
O=C(O)c1cc(=O)c2c(Cl)cc(Cl)cc2[nH]1	0.0932% (inactive)
Oc1ccc(C2CNCc3sccc32)cc1O (stereo not drawn)	3.72% (inactive)
COc1cc(OC)c(/C=C2/C(=O)Nc3ccccc32)c(OC)c1	11.5% (inactive)
NC(=O)C1=CN(C2OC(COP(=O)(O)OP(=O)(O)OC[C@H]3O[C@@H](n4cnc5c(N)ncnc54)[C@H](OP(=O)(O)O)[C@@H]3O)C(O)C2O)C=CC1 (stereo partly drawn)	3.83% (inactive)
CNC(=O)[C@H]1O[C@@H](n2cnc3c(NCc4ccc(N)cc4)ncnc32)[C@H](O)[C@@H]1O	6.9% (inactive)
O=C(O)c1cc([N+](=O)[O-])ccc1NCCCc1ccccc1	-12.5% (inactive)
CC(=O)SCC[N+](C)(C)C	9.59% (inactive)

Source: PubChem BioAssay (NCATS)
